In PubChem BioAssay one finds composite z-score and z-score data, which are given here for five molecules.

Active and inactive are the calls of the source.

Test [1] is described as follows: binders of probe aFSTL3 on microarray, primary screen, stem cell growth factor project, biochemical, small-molecule microarray, fluorescence 635/667 (AID 1064).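 Further: measures binding of the biotinylated anti-FSTL3 antibody to printed compounds.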 To be noted: higher = more signal.
Test [2] is described as follows: binders from COS7 lysate, DM2A8 probe, primary screen, torsin A project, cell lysate, small-molecule microarray, fluorescence 635/667 (AID 1065). To be noted: higher = more signal, COS7 lysate expressing mutant human TOR1A.
Test [3] is described as follows: binders of probe aFGF2 on microarray, primary screen, stem cell growth factor project, biochemical, small-molecule microarray, fluorescence 635/667 (AID 1067).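 Further: measures binding of biotinylated aFGF2 protein to printed compounds on slides; z-score merges feature fluorescence and signal-to-noise across triplicate slides.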 To be noted: higher = more signal.
Test [4] is described as follows: binders of probe aFGF10 on microarray, primary screen, stem cell growth factor project, biochemical, small-molecule microarray, fluorescence 635/667 (AID 1071).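 Further: score merges 667 nm spot intensity and signal to noise from triplicate slides.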 To be noted: higher = more signal.
Test [5] concerns the target Neurogenic locus notch homolog protein 2 (Homo sapiens) (UniProt Q04721). The test is described as follows: Notch2 binders on small-molecule microarrays, primary screen, biochemical, small-molecule microarray, 635 nm fluorescence, stem cell growth factors (AID 1073). To be noted: Notch2 binding, higher = more signal.
Test [6] deals with Pro-neuregulin-1, membrane-bound isoform (Homo sapiens) (UniProt Q02297). Description: NRG1 binders on small-molecule microarrays, primary screen, psychiatric disease protein project, biochemical, small-molecule microarray, fluorescence 635/667 (AID 1075).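 Further: score combines 667 nm spot fluorescence with signal to noise.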 To be noted: NRG1 binding, 635 nm fluorescence, higher = more signal.
Test [7] deals with Neuregulin-1 EGF-like domain. The test is described as follows: binders of neuregulin-1 EGF-like domain, primary screen, biochemical, small-molecule microarray, 635 nm fluorescence (AID 1081).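 Further: binding of the protein to compounds printed on small-molecule microarray slides.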 To be noted: small-molecule microarray binding, higher = more signal.
Test [8] is described as follows: FRG1 promoter luciferase signal modulators, primary screen, FRG1 inhibition for FSHD, cell-based, C2C12 myotubes, firefly/Renilla luciferase, luminescence (AID 1084). To be noted: higher = more signal, called active from +8 up or from −8 down.
Test [9] in a line: binders of probe aFST on microarray, primary screen, stem cell growth factor project, biochemical, small-molecule microarray, fluorescence 635/667 (AID 1086).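 Further: score merges 667 nm fluorescence with signal-to-noise of each printed compound spot.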 To be noted: higher = more signal.
A short description of test [10]: binders of probe aHhip on microarray, primary screen, stem cell growth factor project, biochemical, small-molecule microarray, fluorescence 635/667 (AID 1087).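 Further: score merges spot fluorescence at 667nm with spot signal to noise ratio.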 To be noted: higher = more signal.
Test [11] concerns PRMT1 (protein arginine N-methyltransferase 1). Description: PRMT1 binders on small-molecule microarrays, primary screen, biochemical, small-molecule microarray, 635 nm fluorescence (AID 1088).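 Further: binding of Prmt1 protein to compounds spotted on small-molecule microarray slides.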 To be noted: small-molecule microarray binding, higher = more signal.
Test [12] in a line: yeast growth modulation, basal conditions, primary screen, YJM789 clinical isolate, OD600, 24 h (AID 1089).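 Further: growth of clinical yeast isolate S. cerevisiae YJM 789 seeded 1000 cells per well; test concentration not given here.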 To be noted: S. cerevisiae YJM789 growth, higher = more signal, called active from +8 up or from −8 down.
Test [13] can be described thus: fission yeast growth modulation, primary screen, strain 972, OD600, 24 h, no modulator (AID 1090).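 Further: basal condition with compound alone and no growth modifier present; test concentration not given here.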 To be noted: S. pombe 972 growth, higher = more signal, called active from +8 up or from −8 down.
Test [14] in a line: S. cerevisiae growth modulation with rapamycin, primary screen, strain BY4716, OD600, 96 h (AID 1091). Further: test concentration not given here. To be noted: higher = more signal, called active from +8 up or from −8 down.
In test [15] the target is Torsin-1A-interacting protein 2 (Homo sapiens) (UniProt Q8NFQ8). Description: LULL1 binders on small-molecule microarray, primary screen, cell lysate, human LULL1 lysate, 635/667 nm fluorescence (AID 1092).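 Further: score merges per-feature 667 nm fluorescence with signal-to-noise.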 To be noted: hLULL1 lysate binding, 635 nm fluorescence, higher = more signal.
Test [16] can be described thus: E. coli growth modulation, two-sided OD650, primary screen, E. coli filamentation project, strain DRC41, 24 h (AID 1093).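 Further: MC1000 strain lacking acrAB efflux and sulA so SOS filamentation is blocked; test concentration not given here.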 To be noted: OD650, 24 h, higher = more signal, called active from +8 up or from −8 down.
Test [17] can be described thus: small-molecule microarray binders of probe aLefty2, primary screen, biochemical, biotinylated probe, 635/667 nm fluorescence (AID 1094).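 Further: score merges spot fluorescence near 667 nm with spot signal-to-noise ratio.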 To be noted: higher = more signal.
For test [18], the system named is Noggin (protein binding on small-molecule microarray). The test is described as follows: Noggin binders on small-molecule microarray, primary screen, biochemical, 635/667 nm fluorescence (AID 1095).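 Further: score merges 667 nm feature fluorescence with signal to noise over triplicate slides.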 To be noted: 635 nm fluorescence, higher = more signal.
In test [19] the target is Neurogenic locus notch homolog protein 3 (Homo sapiens) (UniProt Q9UM47). The test is described as follows: NOTCH3 binders on small-molecule microarray, primary screen, biochemical, 635/667 nm fluorescence (AID 1096). To be noted: NOTCH3 binding, 635 nm fluorescence, higher = more signal.
A short description of test [20]: small-molecule microarray binders of probe aEGFR, primary screen, biochemical, biotinylated probe, 635/667 nm fluorescence (AID 1097).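 Further: probe is a biotinylated anti-EGFR antibody binding compounds printed on slides; score combines fluorescence near 667 nm and signal to noise of each spot.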 To be noted: higher = more signal.

Sequence of Neurogenic locus notch homolog protein 3 (Homo sapiens) (Q9UM47 whole entry, looked up): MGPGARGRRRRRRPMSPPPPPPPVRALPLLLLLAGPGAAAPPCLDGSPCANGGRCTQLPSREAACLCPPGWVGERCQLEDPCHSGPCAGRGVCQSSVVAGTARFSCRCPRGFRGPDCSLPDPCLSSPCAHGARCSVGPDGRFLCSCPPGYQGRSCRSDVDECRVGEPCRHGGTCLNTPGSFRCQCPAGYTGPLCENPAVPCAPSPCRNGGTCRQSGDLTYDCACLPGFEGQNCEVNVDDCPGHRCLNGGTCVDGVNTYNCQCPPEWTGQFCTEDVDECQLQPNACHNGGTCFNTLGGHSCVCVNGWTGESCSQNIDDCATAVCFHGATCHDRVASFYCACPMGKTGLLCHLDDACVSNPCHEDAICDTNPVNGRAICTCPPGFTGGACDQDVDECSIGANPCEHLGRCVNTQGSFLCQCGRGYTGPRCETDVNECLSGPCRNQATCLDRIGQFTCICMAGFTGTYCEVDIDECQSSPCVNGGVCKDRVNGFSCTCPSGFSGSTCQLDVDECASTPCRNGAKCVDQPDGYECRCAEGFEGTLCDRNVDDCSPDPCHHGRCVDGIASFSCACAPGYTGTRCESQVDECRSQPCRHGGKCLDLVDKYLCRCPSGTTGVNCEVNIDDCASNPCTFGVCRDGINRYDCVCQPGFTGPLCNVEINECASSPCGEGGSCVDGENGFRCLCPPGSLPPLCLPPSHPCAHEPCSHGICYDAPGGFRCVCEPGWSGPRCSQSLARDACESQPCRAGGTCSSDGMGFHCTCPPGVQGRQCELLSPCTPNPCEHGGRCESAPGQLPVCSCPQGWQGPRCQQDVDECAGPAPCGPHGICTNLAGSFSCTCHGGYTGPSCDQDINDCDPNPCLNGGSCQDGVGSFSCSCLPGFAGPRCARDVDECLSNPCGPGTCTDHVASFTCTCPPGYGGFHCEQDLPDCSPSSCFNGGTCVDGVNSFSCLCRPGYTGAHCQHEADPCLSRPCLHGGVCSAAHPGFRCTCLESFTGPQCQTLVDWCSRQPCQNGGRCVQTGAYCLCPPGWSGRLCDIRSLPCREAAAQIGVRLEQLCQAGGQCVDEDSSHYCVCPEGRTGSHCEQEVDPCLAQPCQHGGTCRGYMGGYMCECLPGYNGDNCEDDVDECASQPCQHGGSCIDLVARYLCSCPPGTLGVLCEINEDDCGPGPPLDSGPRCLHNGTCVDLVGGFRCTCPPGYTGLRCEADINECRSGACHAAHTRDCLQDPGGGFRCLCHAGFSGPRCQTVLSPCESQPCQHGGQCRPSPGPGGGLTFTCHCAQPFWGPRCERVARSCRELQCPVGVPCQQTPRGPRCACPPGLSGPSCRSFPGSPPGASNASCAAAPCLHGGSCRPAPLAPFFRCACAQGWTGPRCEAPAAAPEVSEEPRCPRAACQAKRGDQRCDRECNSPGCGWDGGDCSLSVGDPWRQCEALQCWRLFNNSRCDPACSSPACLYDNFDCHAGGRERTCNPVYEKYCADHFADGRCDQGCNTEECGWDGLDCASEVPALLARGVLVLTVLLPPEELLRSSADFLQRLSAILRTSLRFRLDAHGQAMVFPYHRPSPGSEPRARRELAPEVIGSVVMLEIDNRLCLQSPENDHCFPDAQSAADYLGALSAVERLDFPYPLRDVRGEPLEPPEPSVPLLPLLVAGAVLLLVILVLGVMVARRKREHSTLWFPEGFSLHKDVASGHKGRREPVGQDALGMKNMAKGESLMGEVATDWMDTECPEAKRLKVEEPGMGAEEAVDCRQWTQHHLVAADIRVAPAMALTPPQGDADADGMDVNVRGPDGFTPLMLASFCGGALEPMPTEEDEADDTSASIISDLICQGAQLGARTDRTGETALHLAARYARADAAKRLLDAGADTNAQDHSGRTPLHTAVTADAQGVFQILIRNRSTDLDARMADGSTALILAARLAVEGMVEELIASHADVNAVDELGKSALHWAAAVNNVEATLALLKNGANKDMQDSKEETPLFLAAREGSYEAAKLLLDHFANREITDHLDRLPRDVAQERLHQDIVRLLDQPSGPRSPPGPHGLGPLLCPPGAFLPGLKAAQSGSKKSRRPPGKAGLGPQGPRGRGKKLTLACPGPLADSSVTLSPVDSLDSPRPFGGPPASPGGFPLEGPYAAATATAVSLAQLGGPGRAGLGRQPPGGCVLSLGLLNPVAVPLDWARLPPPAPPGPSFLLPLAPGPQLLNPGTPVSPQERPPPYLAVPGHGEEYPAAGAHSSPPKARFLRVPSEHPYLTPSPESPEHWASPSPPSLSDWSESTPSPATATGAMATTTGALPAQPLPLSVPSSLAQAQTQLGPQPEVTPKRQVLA
Sequence of Torsin-1A-interacting protein 2 (Homo sapiens) (Q8NFQ8 whole entry, looked up): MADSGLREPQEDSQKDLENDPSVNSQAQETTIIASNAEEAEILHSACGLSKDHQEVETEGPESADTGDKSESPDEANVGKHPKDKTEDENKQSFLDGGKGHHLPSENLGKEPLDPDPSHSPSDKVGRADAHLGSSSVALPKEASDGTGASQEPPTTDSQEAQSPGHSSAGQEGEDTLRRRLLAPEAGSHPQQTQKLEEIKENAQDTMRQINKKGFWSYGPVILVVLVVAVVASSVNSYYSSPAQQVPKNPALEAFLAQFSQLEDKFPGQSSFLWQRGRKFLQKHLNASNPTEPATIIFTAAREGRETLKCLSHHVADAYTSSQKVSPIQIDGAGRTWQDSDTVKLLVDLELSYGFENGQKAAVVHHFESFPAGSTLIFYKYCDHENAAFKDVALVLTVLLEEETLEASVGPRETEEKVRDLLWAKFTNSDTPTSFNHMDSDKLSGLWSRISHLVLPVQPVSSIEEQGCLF
Sequence of Pro-neuregulin-1, membrane-bound isoform (Homo sapiens) (Q02297 whole entry, looked up, the tested form may be a part, canonical isoform): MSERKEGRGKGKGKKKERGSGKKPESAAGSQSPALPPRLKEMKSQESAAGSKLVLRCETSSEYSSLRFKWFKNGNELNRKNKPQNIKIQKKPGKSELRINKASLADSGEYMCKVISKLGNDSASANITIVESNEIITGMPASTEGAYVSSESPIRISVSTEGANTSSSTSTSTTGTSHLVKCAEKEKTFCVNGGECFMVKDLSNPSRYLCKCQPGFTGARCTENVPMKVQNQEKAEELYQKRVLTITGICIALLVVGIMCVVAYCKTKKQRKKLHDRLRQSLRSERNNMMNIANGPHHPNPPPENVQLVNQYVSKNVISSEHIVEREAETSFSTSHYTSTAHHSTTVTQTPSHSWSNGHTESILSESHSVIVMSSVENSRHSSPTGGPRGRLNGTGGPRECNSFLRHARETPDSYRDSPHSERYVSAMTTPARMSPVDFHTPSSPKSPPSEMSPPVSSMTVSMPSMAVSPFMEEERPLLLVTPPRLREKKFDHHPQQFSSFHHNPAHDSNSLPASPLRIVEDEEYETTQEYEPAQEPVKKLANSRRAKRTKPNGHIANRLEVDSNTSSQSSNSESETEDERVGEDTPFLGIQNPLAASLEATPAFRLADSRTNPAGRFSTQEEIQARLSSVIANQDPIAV

On to `COCCOC(=O)N1C(=O)[C@@]2(c3cc(C#CC4(O)CCCCCC4)ccc31)[C@H](C(=O)N1CCc3cc(OC)c(OC)cc3C1)[C@H]1C(=O)O[C@H](c3ccccc3)[C@H](c3ccccc3)N1[C@@H]2c1ccc(OCCO)cc1`, for which the composite z-score in test [1] was -0.409; in [2] it was 0.502; in test [3], 0.0088; in test [4], 0.467; in [5], 1.24; in test [6], 0.675. The composite z-score in test [7] was 1.18; in test [9], 0.198; in [10] it was -0.0994; in test [11], 1.54; in test [15], 2.03; in [17], -0.0585. Besides, the composite z-score in test [18] was 1.3; in test [19] it was 1.09; in [20], -0.0234. In addition, the z-score in test [8] was 1 (inactive); in test [12] it was 1.98 (inactive); in test [13], 0.932 (inactive); in test [14] it was 4.4 (inactive); in test [16] it was 0.0446 (inactive).

As for `CC1=C2[C@@H](CCc3ccccc3)OB(O)C[C@@H]2[C@@H]2C(=O)N(C)C(=O)[C@@H]2C1`, the composite z-score in [1] is -0.366; in test [2], -0.19; in [3] it was -0.104; in test [4], 0.496; in [5] it was 0.849; in test [6], 1.09. Further, the composite z-score in test [7] was -0.0884; in [9] it was 0.438; in [10], -0.171; in test [11], 0.618; in test [15] it was 0.299; in [17] it was -0.197. Further, the composite z-score was 0.446 in test [18], 0.279 in test [19] and -0.0238 in [20]. In addition, the z-score in test [8] is 1.26 (inactive); in test [12], -0.229 (inactive); in [13], -1.2 (inactive); in test [14] it was -1.24 (inactive); in test [16], -0.253 (inactive).

For the molecule `COc1ccc(CCNC(=O)[C@@]2(Sc3ccc(C)cc3)CC(=O)N(Cc3ccccc3C(F)(F)F)[C@@H]2c2ccc(CO)cc2I)cc1`, the composite z-score is 0.673 in [1]; -1.11 in [2]; -0.156 in [3]; 0.116 in test [4]; -1.11 in test [5]; 1.99 in test [6]. In addition, the composite z-score in [7] is 1.01; in [9], -0.261; in test [10], -0.236; in test [11] it was 1; in test [15], 1.97; in test [17], -0.0668. Further, the composite z-score in test [18] was -1.46; in test [19], -1.03; in [20], -0.264. Besides, the z-score in test [8] was -1.08 (inactive); in test [12] it was -1.65 (inactive); in test [13], -4.64 (inactive); in test [14], 1.22 (inactive); in test [16] it was 0.404 (inactive).

With `CN(C)c1ccc(C(O)C2C=CC3C(=O)NC(=O)C3N2Nc2ccccn2)cc1` (stereo not given), the composite z-score in test [1] was -0.142; in [2] it was 1.55; in test [3], -0.0982; in [4], 0.68; in test [5], 1.5; in test [6], 1.15. The composite z-score was 1.41 in test [7]; 0.995 in test [9]; -0.134 in test [10]; 0.757 in test [11]; 1.31 in test [15]; -0.118 in [17]. Also, the values for the composite z-score in [18], in [19] and in [20] were 0.438, 1 and 0.107, respectively. Also, the z-score in test [8] was 2.15 (inactive); in test [12], -0.0671 (inactive); in [13], 0.716 (inactive); in test [14], 0.504 (inactive); in test [16] it was -1.26 (inactive).

With `COCCOC(=O)N1C(=O)[C@@]2(c3cc(C#CCC(C(=O)OC)C(=O)OC)ccc31)[C@H](c1ccc(OCCO)cc1)N1[C@H](c3ccccc3)[C@H](c3ccccc3)OC(=O)[C@H]1[C@@H]2C(=O)N1CCc2cc(OC)c(OC)cc2C1`, the composite z-score in test [1] is 0.119; in test [2], 0.351; in test [3], -0.0985; in test [4], 0.953; in [5] it was 1.21; in test [6], 1.54. The composite z-score in test [7] was 1.25; in [9], 0.47; in test [10], -0.131; in test [11], 1.55; in [15], 2.81; in [17], 0.0146. Moreover, the composite z-score in test [18] was determined as 1.72; in test [19], 1.06; in test [20], 0.091. The z-score is 0.913 (inactive) in test [8]; 2.13 (inactive) in [12]; 2 (inactive) in test [13]; 5.2 (inactive) in test [14]; 0.713 (inactive) in test [16].
